# The whole screen tested about 330,000 compounds, of which about 4,400 (1.3%) were called active. This excerpt belongs to a sample that is enriched for actives. Values without a mark were called inactive.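 How the source made its calls: active means growth inhibition of the mutant yeast at or above 50%; inactive means the rest.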
# Test: growth inhibitors of tim23-1 mutant yeast, primary screen, luminescence, uHTS (AID 463212);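 further: temperature-sensitive mutant grown at 25 °C; plate controls were DMSO-treated mutant yeast for no effect and medium wells lacking yeast for full effect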
# Settings: S. cerevisiae tim23-1 growth, BacTiter-Glo luminescence, 24 h; at 20 µM; stronger effect = higher value
row,SMILES,inhibition
1,CCc1ccc(NC(=O)Cn2nc(C)c([N+](=O)[O-])c2C)cc1,25.5%
2,CC(=O)C1=C(C)NC(=O)NC1c1ccc2c(c1)OCO2 (stereo not drawn),0.126%
3,CCc1ccc(C2C(C#N)=C(N)N(N3CCOCC3)C3=C2C(=O)CC(C)(C)C3)s1 (stereo not drawn),5.14%
4,Cc1ccc(OC(=O)c2cncc(Br)c2)c(C)c1,14.1%
5,CC(=C/c1ccccc1)/C=N/NC(=O)c1cc(C)oc1C,-0.867%
6,CCCC(C)c1nnc(NC(=O)C2CC(=O)N(c3ccc(OCC)cc3)C2)s1 (stereo not drawn),16%
7,C/C(=N\NC(=S)NCc1ccccc1)c1ccc(Cl)cc1,56% (active)
8,CC(=O)c1ccc(NC(=O)c2ccc(-n3cncn3)c([N+](=O)[O-])c2)cc1,-6.94%
9,Cc1nc2ccccc2nc(=O)c1NNc1ccc([N+](=O)[O-])cc1,-14.3%
10,O=C1N=C(N2CCCC2)S/C1=C\c1cccc(Br)c1,27.3%
11,Cn1c2ccccc2c2c(C(=O)N3CCN(c4ccc(F)cc4)CC3)cn(C3CCCC3)c(=O)c21,31.3%
12,O=C(NC1(C(F)(F)F)NC(=O)N(C2CCCCC2)C1=O)c1ccco1 (stereo not drawn),14.4%
13,CCOc1ccc(S(=O)(=O)NCCCn2ccnc2)cc1NC(C)=O,-2.51%
14,CCc1ccc(Nc2n[n+](-c3ccccc3)c(-c3cccc(Cl)c3Cl)s2)cc1,36.3%
15,Cc1ccc(N=Cc2c(O)n(-c3nccs3)c(=O)c3ccccc23)c(C)c1,-3.15%
16,Fc1ccc2cnc(-c3ccccc3)cc2c1,31.1%
17,CCN(CC)CC(=O)Nc1sc2c(c1C(=O)c1ccccc1C)CCC2,32.5%
18,CSc1ccccc1OCc1cc(C(=O)N2C[C@H]3CC[C@H]2C3)no1,18.7%
19,O=C(Nc1cc(-c2ccccc2)nn1-c1ccccc1F)c1ccc([N+](=O)[O-])cc1,18.1%
20,CSC(=S)N/N=C/c1c[nH]c2ccccc12,63.2% (active)
21,COc1ccc2c(c1)C(=C(C#N)C#N)C(=O)N2CCc1ccccc1,70.8% (active)
22,O=C(N/N=C\c1ccc(-c2ccc(Cl)c(Cl)c2)o1)C(=O)N1CCCC1,-5.25%
23,COc1cccc(NC(=O)COC(=O)CCOc2ccccc2OC)c1,8.9%
24,O=C(Oc1ccc([N+](=O)[O-])cc1)c1ccc2ccccc2n1,69.8% (active)

row,SMILES,inhibition
1,CCc1ccc2c(c1)C1(NN=C(c3ccccc3)S1)C(=O)N2 (stereo not drawn),52.6% (active)
2,C=CCNC(=S)N1CCc2[nH]c3ccccc3c2C1,-8.13%
3,Cc1nc2sc(C(=O)c3ccccc3)c(N)c2c2c1CCCC2,51.8% (active)
4,COc1ccc(Oc2cn[nH]c2-c2ccc(OC)cc2O)cc1,66.3% (active)
5,CCCCNC(=O)CCn1c(=O)c2ccccc2n(Cc2cc(C)ccc2C)c1=O,-7.13%
6,COc1cc(C(=O)NCC(c2ccco2)N2CCCC2)ccc1OCc1ccccc1 (stereo not drawn),2.02%
7,CC(=O)Nc1cccc(Nc2nc(-c3cccs3)nc3ccccc23)c1,39.4%
8,CC(=NCc1ccc2c(c1)OCO2)C1=C(O)c2ccccc2C1=O,51.6% (active)
9,Cc1nn(CC(=O)Nc2nc3ccccc3s2)c(C)c1[N+](=O)[O-],69.8% (active)
10,COc1ccc(-c2nc3cc(C)ccn3c2NC2CCCCC2)cc1SC1CCCCC1,52.3% (active)
11,Cc1cccc(-[n+]2c(-c3cccc(Br)c3)[nH]c3nc4ccccc4nc32)c1,22.7%
12,Cc1csc(NC(=O)c2ccc(C)s2)n1,17%
13,CC(=O)Nc1ccc(Oc2ccc3c(c2)C(=O)NC3=O)cc1,-0.541%
14,Cc1ccc(Nc2nc(-c3ccc(O)cc3O)cs2)nc1,65.9% (active)
15,Cc1nnc(SCC(=O)N(C(C)C)C(C)C)nc1C,8.73%
16,Cc1cccc(N2CCN(C(=O)c3cc4c(=O)[nH]c5ccccc5c4n3C)CC2)c1C,13%
17,CCc1nnc(NS(=O)(=O)c2ccc(NC(=O)c3cccc(OC(F)(F)C(F)F)c3)cc2)s1,-1.08%
18,COc1ccc(C(=O)NC(=S)NC2CCCCC2)cc1,63.3% (active)
19,COc1ccc(C(=O)COC(=O)c2ccc3ccccc3n2)cc1,40.7%
20,CCOc1cc(/C=N/Nc2cc(C)nc3ccc(C)cc23)ccc1O,37.3%
21,NS(=O)(=O)c1ccc(NC(=S)NC(=O)c2cccc(Br)c2)cc1,28.3%
22,Cc1ccccc1N1C(=O)C(Oc2ccc(Cl)cc2)C1CNCC1CCCO1 (stereo not drawn),32.6%
23,Cc1ccccc1NCC(=O)N/N=C\c1ccc([N+](=O)[O-])s1,62.7% (active)
24,COC(=O)c1cccc(N(C(=O)CNC(=O)c2cccs2)C(C(=O)NCC2CCCO2)c2ccc(OC)c(OC)c2)c1 (stereo not drawn),0.773%

row,SMILES,inhibition
1,COc1ccc(C(=O)Nc2ccccc2C(=O)N/N=C/c2ccc(O)c(OC)c2)cc1,96% (active)
2,O=C(CCCN1C(=O)CCC1=O)Nc1ccc(Cl)c(C(F)(F)F)c1,-4.71%
3,COc1ccc(CCNC(=O)c2cnc(Cl)c(Cl)c2)cc1,1.06%
4,O=C1NC(c2ccccc2)Oc2ccccc21 (stereo not drawn),22.9%
5,Cc1cccc(NC(=O)c2ccc3ccccc3n2)n1,26.7%
6,COC(=O)c1c(NC(=O)c2ccc(S(=O)(=O)N3CCOCC3)cc2)sc2c1CCN(C(C)C)C2,8.38%
7,Cc1cccc(NC(=O)c2ccc([N+](=O)[O-])o2)c1,7.53%
8,Cc1c([N+](=O)[O-])c(N)nn1C,-8.73%
9,Oc1c(Cl)cc(Cl)cc1/C=N/c1ncn[nH]1,31.4%
10,c1ccc(-c2nnc(N3CCOCC3)c3ccccc23)cc1,-18.2%
11,C[C@H](NC(=O)C1CC(=O)N(c2ccc3c(c2)OCO3)C1)C(=O)NCc1ccco1 (stereo partly drawn),13.9%
12,C#CCNC(=O)[C@H](Cc1ccc(C(=O)c2ccccc2)cc1)NC(=O)OC(C)(C)C,5.1%
13,COc1cc(/C=C2\SC(=O)NC2=O)ccc1OCc1ccc(Cl)nc1,-2.95%
14,CCc1nnc(NS(=O)(=O)c2ccc(NC(=S)NC(=O)/C=C/c3cccs3)cc2)s1,96.1% (active)
15,COc1ccc(/C(O)=C2/C(=O)C(=O)N(CC3CCCO3)C2c2ccc(OC)c(OC)c2)cc1 (stereo not drawn),-1.19%
16,COc1ccc(C(=O)Nc2ccccc2C(=O)N2CCN(c3ccccc3)CC2)cc1,35.2%
17,CNC(=O)c1nnc(Cc2ccc(Cl)cc2)o1,13.1%
18,COc1ccc(N=Nc2c(-c3ccc(OC)cc3)[nH]oc2=O)cc1,2.46%
19,O=C1CCC[C@@H]2CC(N3CCCCC3)C[C@@H]3CCN1[C@H]23 (stereo partly drawn),29.3%
20,N#C[C@]1(S(=O)(=O)c2ccccc2)C[C@@H]2ON=C(c3cccc(Br)c3)[C@@H]2C1,24.4%
21,O=C(N/N=C/c1cccnc1)c1ccc(NC(=O)c2ccc(F)cc2)cc1,4.04%
22,Cc1cc(C(C)(C)C)cc(C)c1N,9.69%
23,O=C(Cc1c(F)cccc1Cl)Nc1ncc([N+](=O)[O-])s1,55.4% (active)
24,COc1ccc(C(=O)COC(=O)CN2C(=O)C3CC=CCC3C2=O)c(OC)c1 (stereo not drawn),12.1%

row,SMILES,inhibition
1,CCC(=O)N1CCN(c2ccccc2NC(=O)COc2cccc(C)c2C)CC1,13.7%
2,Cc1cccc(-n2ncc(Cl)c(Cl)c2=O)c1,13.8%
3,O=C(Nc1ccncc1)c1ccc(Cl)c([N+](=O)[O-])c1,-42.5%
4,Cc1cc(C)cc(OCC(=O)Nc2cc(NC(=O)COc3cc(C)cc(C)c3)cc(C(=O)O)c2)c1,1.96%
5,CCOc1cc(NC(=O)c2ccccc2C(=O)O)c(OCC)cc1NC(=O)c1ccccc1F,53% (active)
6,O=C(N/N=C/C=C/c1ccco1)c1cccs1,59.4% (active)
7,COCCn1c(C)cc(C(=O)CN2c3cccc4cccc(c34)S2(=O)=O)c1C,5.11%
8,Cc1cc(/C=C(/C#N)C(=O)Nc2ccc(Cl)cc2)c(C)n1-c1cccnc1,5.94%
9,CC(C)N(C(=O)[C@H]1C[C@H](CC(=O)NC(C)(C)C)C(=O)N2CCc3c([nH]c4ccc(Cl)cc34)[C@]12C)C(C)C,43.7%
10,COc1ccc2nc3n(c(=O)c2c1)-c1cc(C)ccc1C(=O)NC3Cc1ccc(O)cc1 (stereo not drawn),-6.13%
11,COc1cc(OC)cc(-c2cc3nc(C4CCN(C(=O)OC(C)(C)C)CC4)cc(=O)n3[nH]2)c1,7.61%
12,O=C(/C=C/c1ccc(Cl)cc1Cl)c1cccnc1,31.1%
13,O=C(O)c1ccc(S(=O)(=O)N2CCC(Cc3ccccc3)CC2)cc1,-3.54%
14,O=C(N[C@H]1C/C=C\C(c2cccc(F)c2)N(Cc2ccccc2)C(=O)C1)OCC1c2ccccc2-c2ccccc21 (stereo partly drawn),59.7% (active)
15,CCCn1c(=O)c(C(=O)Nc2cc(C)ccn2)c(O)c2ccccc21,13.4%
16,COc1ccccc1NC(=O)c1ccc(N2CC3CC(C2)c2cccc(=O)n2C3)c(NC(=O)c2cccnc2)c1 (stereo not drawn),-0.075%
17,CC1CCN(C(=S)c2cccc([N+](=O)[O-])c2)CC1,21.4%
18,Cc1ccc2nc(Nc3ccccc3)cc(C)c2c1,57.6% (active)
19,Cc1ccc(-c2cccc([C@H]3[C@@H]4C=CC[C@@H](C)[C@@H]4C(=O)N3Cc3ccccc3)c2)cc1,36.6%
20,CC(=O)c1c(C)[nH]c(C(=O)CN2C(=O)NC(C)(C)C2=O)c1C,-12.9%
21,COc1ccc(CNC(=O)c2cc(=O)c3c(C)cc(C)cc3o2)cc1,28.5%

# Reference: PubChem BioAssay AID463212 (Sanford-Burnham Center for Chemical Genomics, 2010)
